For twelve compounds, max response, outcome and Potency results are on record in PubChem BioAssay (NCATS).

Records with an inconclusive call do not appear. Unmarked numbers belong to inactive results. The source made the active and inactive calls. Calls follow the shape of the dose curve; as a rule, active = well fitted curve in the direction sought with a large enough effect; inconclusive = small, poorly fitted or top-dose-only effect, or another doubt; inactive = no such curve, though single readings can be large; an effect the other way counts as inactive or inconclusive.

One test concerns CRL-7250. Briefly: Cytotoxic Profiling of Annotated Libraries Using Quantitative High-Throughput Screening (AID 1296008). Also: nearly all actives have a fitted effect of over 60% in size. As to max response: % is scaled to controls: 0 for no effect and ±100 for the full control effect. The conditions noted are these: Five cell lines viability, CellTiter-Glo ATP luminescence, 48-72 h; max response: stronger effect = lower value. The essentials: (§1)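 Cells exposed to compounds for 48 or 72 hr at 37 degrees Celsius. Viability read as ATP-coupled luminescence with CellTiter-Glo after 10 min at room temperature.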

The next test has as its system HEK293. Described as above. Conditions: Five cell lines viability, CellTiter-Glo ATP luminescence, 48-72 h; max response: stronger effect = lower value. In a few lines: as §1
The subject of test [1] is HaCat. Described as above. Conditions: Five cell lines viability, CellTiter-Glo ATP luminescence, 48-72 h; max response: stronger effect = lower value. In a few lines: as §1
For another test, the system named is KB-3-1. The test is described as above. The conditions noted are these: Five cell lines viability, CellTiter-Glo ATP luminescence, 48-72 h; max response: stronger effect = lower value. The essentials:
as §1

In test [2] the test system is NIH3T3. The test is described as above. The conditions noted are these: Five cell lines viability, CellTiter-Glo ATP luminescence, 48-72 h; max response: stronger effect = lower value. The essentials: as §1
In test [3] the test system is NIH3T3. Briefly: qHTS assay to identify novel small-molecules to repurpose for Merkel cell carcinoma treatment (AID 1296009). Also: nearly all actives have a fitted effect of over 60% in size. Conditions: MCC and control cell lines, CellTiter-Glo viability, 72 h; at 44.8 µM (top of the series) unless noted. The essentials: (§2)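 Dose-response viability screen; 72 hr exposure at 37 degree celsius; CellTiter-Glo added, 10 min room temperature, luminescence read; RLUs scaled between no-cell and DMSO wells.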

The test system of the next test is C33A. Briefly: Primary qHTS to identify gynecologic anti-cancer compounds using libraries of approved drugs and bioactive compounds (AID 1345084). Also: nearly all actives have a fitted effect of over 55% in size. Also: potency is read from the fitted curve at half-maximal effect. The conditions noted are these: Gynecologic cancer cell panel viability, ATPlite luminescence, 48 h; series mostly up to 57.5 µM. The essentials:
(§3)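 Cell viability after 48 h drug treatment, ATPlite luminescence readout; five doses.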

For the next test, the system named is CASKI. Described as above. Conditions: Gynecologic cancer cell panel viability, ATPlite luminescence, 48 h; series mostly up to 57.5 µM. The essentials:
as §3

In another test the test system is Es-2. The test is described as above. The conditions noted are these: Gynecologic cancer cell panel viability, ATPlite luminescence, 48 h; series mostly up to 57.5 µM. In a few lines:
as §3

A further test relates to HeLa. The test is described as above. The conditions noted are these: Gynecologic cancer cell panel viability, ATPlite luminescence, 48 h; series mostly up to 57.5 µM. The essentials: as §3
Test [4] concerns Hek293T. The test is described as above. Conditions: Gynecologic cancer cell panel viability, ATPlite luminescence, 48 h, control line for the selectivity index; series mostly up to 57.5 µM. The essentials:
as §3

A further test relates to JEG-3. The description is as above. The conditions noted are these: Gynecologic cancer cell panel viability, ATPlite luminescence, 48 h; series mostly up to 57.5 µM. In a few lines:
as §3

The next test has as its system OV90. The description is as above. The conditions noted are these: Gynecologic cancer cell panel viability, ATPlite luminescence, 48 h; series mostly up to 57.5 µM. In a few lines:
as §3

A further test concerns CAOV3. The description is as above. Conditions: Gynecologic cancer cell panel viability, ATPlite luminescence, 48 h; series mostly up to 57.5 µM. In a few lines: as §3
Test [5] has as its system HACAT. Put plainly: qHTS assay to identify novel small-molecules to repurpose for Merkel cell carcinoma treatment (AID 1296009). Also: nearly all actives have a fitted effect of over 60% in size. The conditions noted are these: MCC and control cell lines, CellTiter-Glo viability, 72 h; at 44.8 µM (top of the series) unless noted. In a few lines:
as §2

In test [6] the test system is HEK293T. Described as above. Conditions: MCC and control cell lines, CellTiter-Glo viability, 72 h; at 44.8 µM (top of the series) unless noted. The essentials:
as §2

Regarding `CC1=CC23[C@H](C=C(C(=O)O)[C@@H]2COC(=O)[C@]3(O)CO)[C@@H]1C` (some centres not stated), the max response in the test with CRL-7250 is -1.44%; with HEK293 it was 2.57%; in the test with HaCat [1], -3.69%; in the test with KB-3-1, 5.88%. For the same compound, the compound was classed as inactive with NIH3T3 [2], in the test with NIH3T3 [3] and in the test on CASKI. For the same compound, the Potency entry in the test on C33A, in the test on Es-2, in the test with HeLa, in the test with Hek293T [4], with JEG-3 and with OV90 was “inactive” throughout.
With `Cc1ccc(Cl)cc1N(CC(=O)Nc1c(F)cccc1F)S(C)(=O)=O`, the max response in the test with CRL-7250 was -3.38%; in the test with HEK293, -7.88%; with HaCat [1] it was -2.84%; in the test with KB-3-1 it was 5.59%. Besides, the call in the test with NIH3T3 [2] and in the test on CASKI was inactive. Also, the Potency entry in the test on C33A, in the test with CAOV3, in the test with Es-2, in the test with HeLa, in the test with Hek293T [4] and with JEG-3 was “inactive” each time. For the same compound, the Potency result with OV90 is “inactive”.
With `COc1ccccc1Oc1c(NS(=O)(=O)c2ccc(C)cn2)nc(-c2ccncc2)nc1OC`, the max response in the test on CRL-7250 was 3.94%; with NIH3T3 [2], 0.566%. The result in the test with HaCat [1], in the test with KB-3-1, with HACAT [5] and with CASKI was inactive. Further, the Potency result with C33A, in the test on CAOV3, in the test on Es-2, in the test with HeLa, with Hek293T [4] and in the test with JEG-3 was “inactive” each time. Further, the Potency result in the test on OV90 is “inactive”.
As to `CC1(C)CCC2(C(=O)O)CCC3(C)C(=CCC4C5(C)CCC(O)C(C)(CO)C5C(O)CC43C)C2C1` (configuration not stated), the max response in the test with CRL-7250 is -7.98%; with KB-3-1 it was 4.19%. For the same compound, the compound was classed as inactive in the test on HaCat [1], with NIH3T3 [2] and with CASKI. Besides, the outcome in the test on HACAT [5] and with NIH3T3 [3] was “inactive [at 17.4 µM]” each time. Further, the Potency result in the test with C33A, in the test on CAOV3, in the test with Es-2, in the test on HeLa, in the test on Hek293T [4] and with JEG-3 was “inactive” each time. Moreover, the Potency entry in the test on OV90 is “inactive”.
Regarding `CNC(C)C(=O)NC(C(=O)N1CCCC1C(=O)Nc1cccc2ncccc12)C(C)C` (configuration not stated), the result in the test on CRL-7250, with HaCat [1], in the test with NIH3T3 [2], in the test on HACAT [5], with NIH3T3 [3] and in the test with CASKI was inactive. Moreover, the max response in the test with KB-3-1 was 2.7%. Further, the Potency entry with C33A, in the test on Es-2, in the test with HeLa, with Hek293T [4], in the test on JEG-3 and in the test on OV90 was “inactive” each time. Moreover, the Potency with CAOV3 was 10 µM (active).
Turning to `OC[C@H]1O[C@@H](OCCc2ccccc2)[C@H](O[C@@H]2OC[C@@H](O)[C@H](O)[C@H]2O)[C@@H](O)[C@@H]1O`, the result in the test on CRL-7250, in the test on HaCat [1], in the test with NIH3T3 [2] and in the test with CASKI was inactive. The max response with KB-3-1 was 9.19%. The outcome with HACAT [5] and with NIH3T3 [3] was “inactive [at 17.4 µM]” in each case. The Potency result with C33A, in the test with Es-2, with HeLa, in the test on Hek293T [4], in the test on JEG-3 and in the test on OV90 was “inactive” in each case.
As to `O=C(/C=C/c1ccc(O)cc1)O[C@H]1[C@H](OC2CCCCC2O)O[C@H](CO)[C@@H](O)[C@@H]1O` (some centres not stated), the results for the max response in the test with CRL-7250 and in the test with KB-3-1 were -2.64% and 5.56%, respectively. In addition, the call in the test with HaCat [1], in the test with NIH3T3 [2] and in the test with CASKI was inactive. The outcome in the test on HACAT [5] is “inactive [at 17.4 µM]”. The Potency entry in the test on C33A, in the test on CAOV3, in the test with Es-2, with HeLa, with Hek293T [4] and in the test with JEG-3 was “inactive” throughout. The Potency result in the test with OV90 was “inactive”.
Turning to `OC[C@@]1(O)CO[C@@H](OC[C@H]2O[C@@H](Oc3ccccc3)[C@H](O)[C@@H](O)[C@@H]2O)[C@@H]1O`, the call with CRL-7250, in the test on HaCat [1], in the test on NIH3T3 [2], in the test on HACAT [5] and in the test with CASKI was inactive. Besides, the max response with KB-3-1 is 0.107%. Moreover, the Potency entry in the test with C33A, in the test on CAOV3, in the test with Es-2, in the test with HeLa, in the test on Hek293T [4] and in the test with JEG-3 was “inactive” each time. Also, the Potency result in the test with OV90 is “inactive”.
Regarding `CC1(C)C[C@H]2C=C(C=O)[C@]3(C(=O)O)C[C@]3(C)[C@H]2C1`, the max response with CRL-7250 is -0.156%; in the test on KB-3-1, 6.21%; with NIH3T3 [2], 0.712%. Also, the outcome in the test with HaCat [1], with HACAT [5] and in the test on CASKI was inactive. The Potency entry with C33A, with CAOV3, with HeLa, with Hek293T [4], in the test on JEG-3 and in the test on OV90 was “inactive” throughout.
`CC(CCO)CCC1C2(C)CCCC(C)(C)C2CC[C@@]1(C)O` (some centres not stated): the compound was classed as inactive in the test with CRL-7250, in the test with NIH3T3 [2], in the test on NIH3T3 [3] and in the test with CASKI. Besides, the values for the max response in the test on HaCat [1] and with KB-3-1 were -19.9% and 7.08%, respectively. Also, the Potency entry in the test on C33A, in the test on CAOV3, with Es-2, in the test with HeLa, in the test on Hek293T [4] and in the test on JEG-3 was “inactive” throughout. Moreover, the Potency result in the test on OV90 is “inactive”.
`COc1cc(C(CO)CO[C@@H]2O[C@H](CO)[C@@H](O)[C@H](O)[C@H]2O)ccc1O` (some centres not stated): the max response was -15.6% in the test with CRL-7250, -35.5% in the test with HaCat [1], 5.97% in the test with KB-3-1 and -7.99% in the test with NIH3T3 [2]. The result with HEK293T [6] was inactive. In addition, the Potency result with C33A, in the test with CAOV3, with Es-2, in the test on HeLa, in the test with Hek293T [4] and in the test on JEG-3 was “inactive” throughout. For the same compound, the Potency entry with OV90 was “inactive”.
As to `Cc1ccc(Nc2nnc(-c3ccc([N+](=O)[O-])cc3)o2)cc1Cl`, the compound was called inactive in the test on CRL-7250, with HaCat [1], in the test with NIH3T3 [2], with HACAT [5], in the test on NIH3T3 [3] and with CASKI. In addition, the max response in the test on KB-3-1 is -2.92%. Moreover, the Potency entry in the test on C33A, in the test with CAOV3, in the test with Es-2, in the test on HeLa, in the test on Hek293T [4] and in the test with JEG-3 was “inactive” each time. Moreover, in the test on OV90, the Potency result is “inactive”.
